Screening data (PubChem BioAssay)
miR-122 sensor = inhibitors of miR-122 in Huh7 cells; Huh7 miR-122 Renilla luciferase sensor, 48 h; neutral wells = 0, positive control = 100; activation (reporter increase), % at 12.5 µM; actives 0.3% (n = 340,000); AID 602342;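 active means mean replicate activation score at least 90 and every replicate individually at or above 90; inconclusive means only one of the two criteria met; inactive means neither criterion met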;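 further: higher luciferase means less miR-122 activity so hits act as miR-122 inhibitors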
DENV2 CPE = inhibitors of DENV2 cytopathic effect | DENV2-infected cells, cytopathic effect rescue, plate reader | CPE inhibition, % at 9.99 µM | actives 1.7% (n = 350,000); in the data active means CPE inhibition above about 20%, passing the limit was not always enough; inconclusive means no clear call, values can overlap the other calls; tested in BHK-21 cells
C2C12 statin = protects C2C12 myotubes from simvastatin toxicity; actives 0.78% (n = 330,000); ATP luminescence, 48 h; scaled: DMSO 0, geranylgeraniol control 100; rescue of ATP level, % at 7.49 µM;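 active means mean ATP rescue above about 67%, or every replicate alone reaching that limit, limit read from the data, passing the limit was not always enough; inconclusive means no clear call, values can overlap the other calls; inactive means mean under the limit and some replicate under it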;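 further: myotubes were challenged with 10 µM simvastatin during compound exposure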
PvdQ acylase = blocks Pseudomonas aeruginosa PvdQ acylase activity; inhibition, % at 10 µM; actives 0.063% (n = 340,000); purified PvdQ acylase, fluorescence plate reader; in the data active means inhibition above about 30%, passing the limit was not always enough; inconclusive means no clear call, values can overlap the other calls
PGC1a acetyl inh = PGC1a acetylation modulation, inhibitor mode. actives 0.17% (n = 350,000). U2OS PGC1a acetylation, AlphaScreen anti-acetyl-lysine; with virally co-expressed GCN5 acetyltransferase. inhibition, % at 15.6 µM;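 active means every replicate shows inhibition of at least 40%; inconclusive means mean inhibition at least 40% but some replicate below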
A number is an active result; – = inactive; ? = inconclusive; · = no result given. A selection: hits, their analogues and other compounds. The true share with any hit is near 2.2%.

SMILES	miR-122 sensor	DENV2 CPE	C2C12 statin	PvdQ acylase	PGC1a acetyl inh
Cc1cc(C)nc(SCc2n[nH]c(=S)n2C)n1	–	·	92	–	–
C[C@H]1CN([C@@H](C)CO)C(=O)Cc2cc(NC(=O)c3ccncc3)ccc2O[C@H]1CN(C)Cc1ccc(C(=O)Nc2ccccc2N)cc1	–	58	–	·	–
CN1CCN(C(=O)C[C@H]2CC[C@H]3[C@@H](COC[C@H](O)CN3Cc3ccc4c(c3)OCO4)O2)CC1	–	56	–	·	–
CCCCNS(=O)(=O)c1ccc2nc(-c3cccnc3)cc(C(=O)NC3CCCC3)c2c1	97	–	–	–	–
C[C@@H]1CCCCO[C@@H](CN(C)Cc2ccccc2)[C@H](C)CN([C@H](C)CO)C(=O)c2cc(NC(=O)CCC(F)(F)F)ccc2O1	–	?	–	·	–
COc1ccc(NC(=O)N(C)C[C@@H]2Oc3ccc(NC(=O)C4CCCCC4)cc3C(=O)N([C@@H](C)CO)C[C@@H]2C)cc1	–	–	–	·	–
CN1C(=O)c2cc(NC(=O)c3cnccn3)ccc2OC[C@@H]2O[C@@H](CC(=O)O)CC[C@H]21	–	–	–	·	–
C[C@H]1CN([C@@H](C)CO)C(=O)c2ccccc2-c2ccccc2CO[C@@H]1CN(C)Cc1ccc(Cl)c(Cl)c1	·	–	·	·	–
C[C@@H]1CN([C@@H](C)CO)C(=O)c2cc(NC(=O)c3ccncc3)ccc2O[C@@H](C)CCCCO[C@H]1CN(C)Cc1ccc2c(c1)OCO2	–	–	·	·	–
Cc1ccc(S(=O)(=O)Nc2ccc3c(c2)C(=O)N([C@H](C)CO)C[C@H](C)[C@H](CN(C)CC2CC2)OCCCC[C@H](C)O3)cc1	–	?	–	·	–
O=C(Nc1ccccc1)NC1(C(=O)NCCCN2CCOCC2)CCCCC1	–	·	101.9	–	–
C[C@@H]1CCCCO[C@@H](CN(C)Cc2ccc(C(F)(F)F)cc2)[C@@H](C)CN([C@H](C)CO)C(=O)c2cc(NC(=O)C3CCCCC3)ccc2O1	–	31	·	·	–
CNC[C@@H]1Oc2ccc(NC(=O)Cc3ccccc3)cc2C(=O)N([C@H](C)CO)C[C@@H]1C	–	–	–	·	–
CC=Cc1ccc2n(c1=O)C[C@H]1[C@H](CO)[C@@H](C(=O)N(C)C)N(CC3CCCCC3)[C@@H]21 (mixture of isomers)	–	–	–	·	–
COC(=O)C[C@H]1C[C@@H]2c3cc(NS(C)(=O)=O)ccc3O[C@@H]2[C@@H](CO)O1	–	–	–	·	–
CCNC(=O)C[C@@H]1CC[C@H]2[C@H](COc3ccc(NC(=O)Nc4cccc(Cl)c4)cc3C(=O)N2C)O1	–	–	–	·	–
C[C@@H]1CN([C@H](C)CO)S(=O)(=O)c2ccc(C#CC(C)(C)O)cc2O[C@@H]1CN(C)C(=O)C1CCCCC1	–	20	–	·	–
CC1=C(/C=C/C(C)=C/C=C/C(C)=C/CO)C(C)(C)CCC1	–	122	–	–	–
CCOc1cc(/C=N/N=C(N)N)ccc1OCc1ccc(Cl)cc1	–	–	·	–	55.7
OCc1ccccc1OCCCN1CCC(Cc2ccccc2)CC1	–	–	–	–	–
Cc1ccc(S(=O)(=O)N(C)C[C@@H]2OCCCC[C@H](C)Oc3ccc(NS(=O)(=O)c4c(C)noc4C)cc3C(=O)N([C@H](C)CO)C[C@H]2C)cc1	–	112.4	·	·	–
N#C[C@@H]1[C@@H](c2ccc(C3=CCCC3)cc2)[C@@H](CO)N1c1nc(-c2ccccc2)cs1	·	?	–	·	–
COc1cccc2oc3cc(C#CC4(O)CCCCC4)ccc3c(=O)c12	–	–	–	–	–
O=C(Nc1ccc(Cc2ccncc2)cc1)c1cccs1	–	30.8	–	–	–
C[C@H]1CN([C@@H](C)CO)C(=O)c2cc(NS(C)(=O)=O)ccc2O[C@H]1CN(C)Cc1ccc(Cl)c(Cl)c1	–	–	–	·	–
SMILES	miR-122 sensor	DENV2 CPE	C2C12 statin	PvdQ acylase	PGC1a acetyl inh
Cc1[nH]c(=O)c(C#N)c(C)c1CCC(=O)NCc1cccc(C(F)(F)F)c1	·	28	–	–	·
COc1cc(CCC(=O)OCc2nnc(-c3ccccc3)o2)cc(OC)c1OC	–	·	104	–	–
CCc1ccc(C(=O)NNC(=O)c2c(CC)noc2C)cc1	·	37	–	–	·
C[C@H]1CN([C@@H](C)CO)S(=O)(=O)c2ccc(C#CCN(C)C)cc2O[C@@H]1CN(C)C(=O)C1CCC1	–	27	–	·	–
Cn1c(=S)oc2ccccc21	–	–	89	–	–
CN1[C@@H]2Cn3c(ccc(C4=CCCC4)c3=O)[C@H]1[C@@H](C(=O)N1CCCCC1)[C@@H]2CO	·	110	–	·	·
O=C(CSc1ccc(Cl)cc1)OCc1nnc(-c2ccccc2)o1	–	·	69	–	–
CCNC(=S)NNC(=O)c1cc(C2CC2)nc2ccccc12	–	·	–	–	–
CN(Cc1ccccc1)S(=O)(=O)c1ccc(Cl)c(C(=O)OCC(=O)NC2CCS(=O)(=O)C2)c1 (stereo not given)	–	32	–	–	–
CC1CN/C(=C\C(=O)c2ccccc2)C(=O)N1 (stereo not given)	–	·	117.5	–	–
CCCC(c1nnnn1Cc1ccc(OC)cc1)N1CCN(c2ccccc2)CC1 (stereo not given)	–	·	137	–	–
COC(=O)[C@]12C[C@H](CC(=O)N3CCCCC3)C(=O)N(Cc3ccccc3)C1=C[C@H](C1CCCC1)O[C@@H]2C	·	–	·	·	·
C[C@H]1CN([C@@H](C)CO)C(=O)Cc2cc(NC(=O)CCCCCC(=O)Nc3ccccc3N)ccc2O[C@H]1CN(C)Cc1ccccc1	–	–	73	·	–
Cc1ccc(NS(=O)(=O)c2cc(OCC(N)=O)c(C)cc2Cl)cc1C	?	·	–	–	–
COC(=O)CCc1cccc(CCC(=O)OC)c1	–	46	–	–	–
CO[C@@H]1CN(C)C(=O)c2cc(NC(C)=O)ccc2OC[C@H](C)N(Cc2nccs2)C[C@H]1C	–	–	–	·	–
O=C(CC1C(=O)OCN1C(=O)OCc1ccccc1)OCC(=O)c1ccccc1 (stereo not given)	–	·	103	–	–
C[C@H](NC(=O)CCCOc1ccc(Cl)cc1Cl)c1nnc2ccccn12	–	41	–	–	–
COc1ccc2c3c(n(C)c2c1)[C@@H](CO)N(C(=O)C1CC1)CC31CN(C)C1	·	–	·	·	·
